Results as given in PubChem BioAssay (NCATS).
Inconclusive results are not listed. Calls of active or inactive are those of the source. Calls come from the whole dose curve; as a rule, active = well fitted cell-killing curve with a large enough effect; inconclusive = small, poorly fitted or top-dose-only effect; inactive = flat fitted curve, though single readings scatter.

Columns and labels:
[1] = Cell Viability - LYMP2-023 (AID 975);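 note: cellular ATP measured by luciferase luminescence as viability proxy; series mostly up to about 92 µM; nearly all actives have a fitted effect of over 55% in size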
Method in brief: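 CellTiter-Glo luminescence after 30 min at room temperature; decrease in intracellular ATP reflects toxicity. Cells: human lymphoblastoid line, 2500/well, 24 hr compound exposure at 37 C. AC50 fitted to standard Hill equation from concentration-response.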

[2] = Cell Viability - LYMP2-025 (AID 976); note: series mostly up to about 92 µM
Method in brief: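 CellTiter-Glo luminescence (cellular ATP) after 24 h compound exposure at 37 C; LYMP2-025 human lymphoblastoid cells, 2500/well, complete medium. Tetraoctylammonium bromide positive control. AC50 by Hill equation fit of qHTS concentration-response.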

[3] = Cell Viability - LYMP2-002 (AID 977); note: series mostly up to about 92 µM
Method in brief: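 Human lymphoblastoid cells (2500/well) in complete medium were preincubated 5 hr at 37 C, then exposed to compounds for 24 hr at 37 C. Intracellular ATP was read by CellTiter-Glo luminescence; AC50 came from Hill-equation concentration-response fits.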

[4] = Cell Viability - LYMP2-014 (AID 983); note: series mostly up to about 92 µM; nearly all actives have a fitted effect of over 50% in size
Method in brief: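 2500 cells/well, 5 hr 37 C; cpd 24 hr 37 C, complete medium; CellTiter-Glo 30 min RT, luminescence; ATP loss = toxicity; AC50 via Hill eqn; tetraoctylammonium bromide positive control.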

[5] = Cell Viability - LYMP2-016 (AID 984); note: nearly all actives have a fitted effect of over 55% in size
Method in brief: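 Human lymphoblastoid LYMP2-016 cells, 2500 per well, treated with compounds for 24 h at 37 C. Viability read as intracellular ATP by CellTiter-Glo luminescence after 30 min at room temperature; AC50 from Hill fits of concentration-response.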

[6] = Cell Viability - LYMP2-006 (AID 978); note: series mostly up to about 92 µM; nearly all actives have a fitted effect of over 60% in size
Method in brief: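 Human lymphoblastoid cells (LYMP2-006), 2500/well in complete medium, were treated with compound for 24 hr at 37 C. Cellular ATP was read by CellTiter-Glo luminescence after 30 min, and AC50 values came from Hill-equation fits of concentration-response data.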

[7] = Cell Viability - LYMP2-008 (AID 980); note: nearly all actives have a fitted effect of over 60% in size
Method in brief: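 Luminescent ATP read-out (CellTiter-Glo, 30 min RT) after 24 hr compound exposure at 37 C of human lymphoblastoid cells in complete medium. Decrease in ATP taken as cytotoxicity; AC50 derived by standard Hill fit of qHTS concentration-response data.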

[8] = Cell Viability - LYMP2-010 (AID 981); note: nearly all actives have a fitted effect of over 55% in size
Method in brief: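 qHTS cytotoxicity, 1536-well: 2500 cells/well, 5 hr settle, 24 hr compound at 37 C, CellTiter-Glo 30 min RT, luminescence read. Decrease in ATP = toxicity; AC50 via standard Hill equation. Positive control tetraoctylammonium bromide.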

[9] = Cell Viability - LYMP2-012 (AID 982);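 note: cellular ATP by luciferase luminescence where a drop means cytotoxicity; cells exposed to compound for one day before reading; nearly all actives have a fitted effect of over 55% in size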
[10] = Cell Viability - LYMP2-018 (AID 985); note: nearly all actives have a fitted effect of over 50% in size
Method in brief: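 2500 cells/well; 5 hr 37 C; cmpd 24 hr 37 C, complete medium; CellTiter-Glo 30 min RT; luminescence. Tetraoctylammonium bromide positive control. AC50 via Hill fit.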

Measured: outcome

O=c1[nH]cc(F)c(=O)[nH]1
inactive: [1] | [2] | [3] | [4] | [5]

CC(C)NCC(O)c1ccc(O)c(O)c1 (stereo unspecified)
inactive: all assays above

COc1cc2c(c(OC)c1OC)-c1ccc(OC)c(=O)cc1[C@@H](NC(C)=O)CC2
inactive: [1] | [2]

Nc1ccn([C@H]2CC[C@@H](CO)O2)c(=O)n1
inactive: all assays above

NS(=O)(=O)c1cc2c(cc1Cl)NCNS2(=O)=O
inactive: all assays above

Cc1cn([C@H]2C=C[C@@H](CO)O2)c(=O)[nH]c1=O
inactive: all assays above

Cn1c(=O)c2c(ncn2C)n(C)c1=O
inactive: all assays above

Cc1ccc(-c2cc(C(F)(F)F)nn2-c2ccc(S(N)(=O)=O)cc2)cc1
inactive: all assays above

CC(C)C(=O)Nc1ccc([N+](=O)[O-])c(C(F)(F)F)c1
inactive: all assays above

Nc1c2c(nc3ccccc13)CCCC2
inactive: all assays above

Clc1ccc(C(c2ccccc2Cl)C(Cl)Cl)cc1 (stereo unspecified)
inactive: all assays above

COc1ccc2[nH]cc(CCNC(C)=O)c2c1
inactive: all assays above

O=c1c(-c2ccc(O)cc2)coc2cc(O)cc(O)c12
not listed: [8]
inactive: all other assays above

Cn1c(=O)c2[nH]cnc2n(C)c1=O
not listed: [2]
inactive: all other assays above

N[C@@H](Cc1c[nH]c2ccc(O)cc12)C(=O)O
inactive: all assays above

NCCS(=O)(=O)O
inactive: all assays above

Cc1cn([C@H]2C[C@H](N=[N+]=[N-])[C@@H](CO)O2)c(=O)[nH]c1=O
inactive: all assays above

COc1ccc(CCN(C)CCCC(C#N)(c2ccc(OC)c(OC)c2)C(C)C)cc1OC (stereo unspecified)
inactive: [2]

COc1ccc2c(c1)c(CC(=O)O)c(C)n2C(=O)c1ccc(Cl)cc1
inactive: all assays above

CCC1(c2ccccc2)C(=O)NCNC1=O
inactive: all assays above
